Experiments:
Assay in all cases: DAPPL (digital affinity profiling via proximity ligation, sequencing); 10 mM Tris-HCl pH 7.5, 50 mM NaCl, 1 mM DTT, 4% glycerol, room temperature, 30 min; GST-TFs on glutathione beads, 16-mer random dsDNA library, 0.1% formaldehyde crosslink after washing; high values mean tight binding
FEV = biological target: T1, FEV (Homo sapiens, UniProt Q99581 1-238); details: protein: recombinant; tags: N-terminal GST; dsDNA, one strand shown
T1 sequence: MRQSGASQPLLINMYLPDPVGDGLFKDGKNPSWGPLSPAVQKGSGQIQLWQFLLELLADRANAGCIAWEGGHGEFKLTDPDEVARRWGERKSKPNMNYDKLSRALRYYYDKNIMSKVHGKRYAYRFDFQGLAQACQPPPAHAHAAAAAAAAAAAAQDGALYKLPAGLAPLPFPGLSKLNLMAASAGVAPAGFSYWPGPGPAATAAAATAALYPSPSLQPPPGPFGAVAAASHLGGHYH
Summary of the method: (§1)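 Human transcription factors carrying a GST fusion were produced in yeast, bound to glutathione beads, tagged with DNA barcodes and pooled together with a tag-only sample. Each pool was held with 200 nmole of a random double-stranded 16-mer DNA library in Tris/NaCl/DTT/glycerol buffer for 30 min at room temperature, then washed, crosslinked in 0.1% formaldehyde, proximity-ligated with BsaI/T4 ligase (1 h, 37 °C), PCR-amplified and sequenced on an Illumina NextSeq500. Binding signal is the read frequency of each hexamer for a given factor divided by its frequency in the tag-only sample.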

ETV5 = ETV5 (Homo sapiens, UniProt P41161 1-510); details: protein: recombinant; tags: N-terminal GST; dsDNA, one strand shown
Sequence of ETV5 (P41161 whole entry): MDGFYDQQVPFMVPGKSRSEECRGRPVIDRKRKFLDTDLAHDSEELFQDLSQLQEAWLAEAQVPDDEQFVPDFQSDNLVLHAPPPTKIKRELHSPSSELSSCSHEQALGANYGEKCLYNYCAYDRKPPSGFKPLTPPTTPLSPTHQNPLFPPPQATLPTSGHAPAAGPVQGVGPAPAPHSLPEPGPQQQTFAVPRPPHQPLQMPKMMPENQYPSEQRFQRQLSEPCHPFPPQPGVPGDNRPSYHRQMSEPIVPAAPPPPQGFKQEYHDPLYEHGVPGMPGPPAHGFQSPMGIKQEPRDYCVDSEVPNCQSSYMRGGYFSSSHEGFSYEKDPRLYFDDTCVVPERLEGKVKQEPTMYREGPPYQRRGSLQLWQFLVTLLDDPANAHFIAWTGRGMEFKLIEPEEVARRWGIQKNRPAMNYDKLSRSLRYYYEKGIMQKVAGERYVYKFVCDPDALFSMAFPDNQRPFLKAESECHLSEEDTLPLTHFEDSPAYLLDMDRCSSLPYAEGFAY
Summary of the method: as §1

HSF1 = HSF1 (Homo sapiens, UniProt Q00613 1-529); details: protein: recombinant; tags: N-terminal GST; chain copies: 3; dsDNA, one strand shown
Sequence of HSF1 (Q00613 whole entry): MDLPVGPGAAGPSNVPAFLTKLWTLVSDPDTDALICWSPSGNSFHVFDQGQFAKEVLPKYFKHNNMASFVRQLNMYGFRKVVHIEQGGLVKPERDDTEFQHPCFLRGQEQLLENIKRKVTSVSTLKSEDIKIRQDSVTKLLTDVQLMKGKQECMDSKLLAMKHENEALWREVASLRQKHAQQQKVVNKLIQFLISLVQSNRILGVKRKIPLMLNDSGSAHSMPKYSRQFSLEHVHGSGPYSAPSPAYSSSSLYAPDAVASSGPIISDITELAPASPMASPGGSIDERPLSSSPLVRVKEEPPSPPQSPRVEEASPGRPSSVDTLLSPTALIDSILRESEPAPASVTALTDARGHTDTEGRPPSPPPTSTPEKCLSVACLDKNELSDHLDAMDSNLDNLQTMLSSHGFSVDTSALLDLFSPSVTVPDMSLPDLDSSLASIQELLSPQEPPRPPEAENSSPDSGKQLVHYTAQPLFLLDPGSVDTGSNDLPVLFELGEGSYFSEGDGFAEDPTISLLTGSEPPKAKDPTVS
Summary of the method: as §1

SPIC = biological target: T2, SPIC (Homo sapiens, UniProt Q8N5J4 1-248); details: protein: recombinant; tags: N-terminal GST; dsDNA, one strand shown
T2 sequence: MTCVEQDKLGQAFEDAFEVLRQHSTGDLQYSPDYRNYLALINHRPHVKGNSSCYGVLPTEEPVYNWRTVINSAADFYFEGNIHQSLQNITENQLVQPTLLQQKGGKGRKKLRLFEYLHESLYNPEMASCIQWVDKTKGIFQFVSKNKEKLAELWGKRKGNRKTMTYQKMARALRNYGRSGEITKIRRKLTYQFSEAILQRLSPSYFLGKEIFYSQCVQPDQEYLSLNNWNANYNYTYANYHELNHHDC
Summary of the method: as §1

ELF4 = ELF4 (Homo sapiens, UniProt Q99607 1-663); details: protein: recombinant; tags: N-terminal GST; dsDNA, one strand shown
Sequence of ELF4 (Q99607 whole entry): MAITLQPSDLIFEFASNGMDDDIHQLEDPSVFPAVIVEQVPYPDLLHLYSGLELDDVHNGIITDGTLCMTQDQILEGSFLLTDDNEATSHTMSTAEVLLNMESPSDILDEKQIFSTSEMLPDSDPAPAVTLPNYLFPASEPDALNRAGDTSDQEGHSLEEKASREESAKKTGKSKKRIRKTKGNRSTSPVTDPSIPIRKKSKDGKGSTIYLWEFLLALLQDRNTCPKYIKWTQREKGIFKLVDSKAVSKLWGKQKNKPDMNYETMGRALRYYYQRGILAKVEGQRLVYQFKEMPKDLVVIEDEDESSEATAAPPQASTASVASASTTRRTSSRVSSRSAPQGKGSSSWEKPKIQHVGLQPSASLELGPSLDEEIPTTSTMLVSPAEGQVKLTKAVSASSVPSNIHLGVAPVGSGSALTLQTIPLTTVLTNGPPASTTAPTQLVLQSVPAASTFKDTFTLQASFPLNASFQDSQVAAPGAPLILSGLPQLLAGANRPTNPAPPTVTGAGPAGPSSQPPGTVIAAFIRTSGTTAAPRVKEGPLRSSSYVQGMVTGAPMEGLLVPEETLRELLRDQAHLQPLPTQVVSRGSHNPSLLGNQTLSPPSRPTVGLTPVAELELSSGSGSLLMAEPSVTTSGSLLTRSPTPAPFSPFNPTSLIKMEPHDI
Summary of the method: as §1

ELK4 = biological target: T3, ELK4 (Homo sapiens, UniProt P28324-2 1-405); details: protein: recombinant; tags: N-terminal GST; dsDNA, one strand shown
T3 sequence: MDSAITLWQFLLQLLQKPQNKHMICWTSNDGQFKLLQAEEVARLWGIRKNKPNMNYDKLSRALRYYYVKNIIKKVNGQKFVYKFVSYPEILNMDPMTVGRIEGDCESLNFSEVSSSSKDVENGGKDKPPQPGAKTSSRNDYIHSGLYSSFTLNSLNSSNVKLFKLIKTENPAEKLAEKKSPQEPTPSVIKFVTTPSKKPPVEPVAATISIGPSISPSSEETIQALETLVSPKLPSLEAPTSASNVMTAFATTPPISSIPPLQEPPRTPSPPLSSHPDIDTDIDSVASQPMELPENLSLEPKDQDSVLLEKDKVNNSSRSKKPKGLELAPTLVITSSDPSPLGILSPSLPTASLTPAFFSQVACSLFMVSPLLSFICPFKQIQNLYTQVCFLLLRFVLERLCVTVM
Summary of the method: as §1

ETV2 = biological target: T4, ETV2 (Homo sapiens, UniProt O00321 1-342); details: protein: recombinant; tags: N-terminal GST; dsDNA, one strand shown
T4 sequence: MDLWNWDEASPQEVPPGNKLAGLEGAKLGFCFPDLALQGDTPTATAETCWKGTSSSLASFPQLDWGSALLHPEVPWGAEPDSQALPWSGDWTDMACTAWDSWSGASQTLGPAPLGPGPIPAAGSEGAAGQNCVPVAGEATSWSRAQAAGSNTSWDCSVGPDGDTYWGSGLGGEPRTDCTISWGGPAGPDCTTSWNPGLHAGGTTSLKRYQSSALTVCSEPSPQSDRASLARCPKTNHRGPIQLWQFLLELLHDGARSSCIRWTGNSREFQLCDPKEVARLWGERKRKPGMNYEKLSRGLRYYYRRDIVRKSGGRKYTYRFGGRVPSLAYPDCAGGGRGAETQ
Summary of the method: as §1

ELF3 = biological target: T5, ELF3 (Homo sapiens, UniProt P78545 1-371); details: protein: recombinant; tags: N-terminal GST; dsDNA, one strand shown
T5 sequence: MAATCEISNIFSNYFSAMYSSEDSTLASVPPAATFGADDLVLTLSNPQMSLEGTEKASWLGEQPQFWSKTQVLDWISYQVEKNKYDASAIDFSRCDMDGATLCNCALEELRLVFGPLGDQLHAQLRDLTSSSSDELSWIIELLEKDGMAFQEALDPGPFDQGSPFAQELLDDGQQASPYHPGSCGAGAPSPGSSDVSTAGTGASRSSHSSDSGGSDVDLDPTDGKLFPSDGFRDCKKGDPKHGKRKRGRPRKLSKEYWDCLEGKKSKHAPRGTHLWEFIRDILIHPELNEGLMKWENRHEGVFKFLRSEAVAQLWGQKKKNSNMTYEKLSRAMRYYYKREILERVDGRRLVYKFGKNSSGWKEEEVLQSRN
Summary of the method: as §1

CRX = CRX (Homo sapiens, UniProt O43186 1-299); details: protein: recombinant; tags: N-terminal GST; dsDNA, one strand shown
Sequence of CRX (O43186 whole entry): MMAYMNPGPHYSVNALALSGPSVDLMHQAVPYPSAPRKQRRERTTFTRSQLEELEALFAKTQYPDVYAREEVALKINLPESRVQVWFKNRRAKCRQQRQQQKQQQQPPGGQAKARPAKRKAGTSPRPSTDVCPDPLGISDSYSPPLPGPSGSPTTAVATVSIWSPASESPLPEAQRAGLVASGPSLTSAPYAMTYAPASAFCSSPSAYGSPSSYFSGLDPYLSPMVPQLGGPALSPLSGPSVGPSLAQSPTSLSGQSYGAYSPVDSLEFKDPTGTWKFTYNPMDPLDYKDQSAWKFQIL
Summary of the method: as §1

ETV1 = ETV1 (Homo sapiens, UniProt P50549 1-477); details: protein: recombinant; tags: N-terminal GST; dsDNA, one strand shown
Sequence of ETV1 (P50549 whole entry): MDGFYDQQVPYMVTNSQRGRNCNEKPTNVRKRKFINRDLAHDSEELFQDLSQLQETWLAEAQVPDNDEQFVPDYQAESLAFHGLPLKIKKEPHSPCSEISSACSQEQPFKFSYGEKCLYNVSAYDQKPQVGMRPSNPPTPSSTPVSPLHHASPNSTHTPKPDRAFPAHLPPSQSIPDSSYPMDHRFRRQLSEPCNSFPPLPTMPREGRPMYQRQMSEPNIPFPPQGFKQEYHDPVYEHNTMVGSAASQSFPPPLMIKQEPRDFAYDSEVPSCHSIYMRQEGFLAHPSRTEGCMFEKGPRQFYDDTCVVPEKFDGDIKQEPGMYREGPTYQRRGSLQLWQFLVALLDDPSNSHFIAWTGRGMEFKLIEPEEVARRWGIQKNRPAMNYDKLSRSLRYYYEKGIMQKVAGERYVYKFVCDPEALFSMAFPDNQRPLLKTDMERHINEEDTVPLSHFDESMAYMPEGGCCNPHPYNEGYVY
Summary of the method: as §1

Sequence | binding signal (FEV) | binding signal (ETV5) | binding signal (HSF1) | binding signal (SPIC) | binding signal (ELF4) | binding signal (ELK4) | binding signal (ETV2) | binding signal (ELF3) | binding signal (CRX) | binding signal (ETV1)
CTTATA | 1.31 fold enrichment (6-mer frequency, TF over GST control) | 1.29 fold enrichment (6-mer frequency, TF over GST control) | 1.65 fold enrichment (6-mer frequency, TF over GST control) | 1.34 fold enrichment (6-mer frequency, TF over GST control) | 1.32 fold enrichment (6-mer frequency, TF over GST control) | 1.38 fold enrichment (6-mer frequency, TF over GST control) | 1.15 fold enrichment (6-mer frequency, TF over GST control) | 1.37 fold enrichment (6-mer frequency, TF over GST control) | 2.27 fold enrichment (6-mer frequency, TF over GST control) | 1.49 fold enrichment (6-mer frequency, TF over GST control)
TTTTCG | 1.23 fold enrichment (6-mer frequency, TF over GST control) | 1.27 fold enrichment (6-mer frequency, TF over GST control) | 1.53 fold enrichment (6-mer frequency, TF over GST control) | 1.11 fold enrichment (6-mer frequency, TF over GST control) | 1.29 fold enrichment (6-mer frequency, TF over GST control) | 1.08 fold enrichment (6-mer frequency, TF over GST control) | 1.33 fold enrichment (6-mer frequency, TF over GST control) | 1.11 fold enrichment (6-mer frequency, TF over GST control) | 1.28 fold enrichment (6-mer frequency, TF over GST control) | 1.2 fold enrichment (6-mer frequency, TF over GST control)
GACTCC | 1.32 fold enrichment (6-mer frequency, TF over GST control) | 1.27 fold enrichment (6-mer frequency, TF over GST control) | 1.05 fold enrichment (6-mer frequency, TF over GST control) | 1.34 fold enrichment (6-mer frequency, TF over GST control) | 1.43 fold enrichment (6-mer frequency, TF over GST control) | 1.12 fold enrichment (6-mer frequency, TF over GST control) | 1.26 fold enrichment (6-mer frequency, TF over GST control) | 1.25 fold enrichment (6-mer frequency, TF over GST control) | 1.02 fold enrichment (6-mer frequency, TF over GST control) | 1.29 fold enrichment (6-mer frequency, TF over GST control)
TGCTAT | 1.39 fold enrichment (6-mer frequency, TF over GST control) | 1.43 fold enrichment (6-mer frequency, TF over GST control) | 1.22 fold enrichment (6-mer frequency, TF over GST control) | 1.37 fold enrichment (6-mer frequency, TF over GST control) | 1.37 fold enrichment (6-mer frequency, TF over GST control) | 1.57 fold enrichment (6-mer frequency, TF over GST control) | 1.71 fold enrichment (6-mer frequency, TF over GST control) | 1.6 fold enrichment (6-mer frequency, TF over GST control) | 1.3 fold enrichment (6-mer frequency, TF over GST control) | 1.31 fold enrichment (6-mer frequency, TF over GST control)
CGCTTC | 2.28 fold enrichment (6-mer frequency, TF over GST control) | 2.34 fold enrichment (6-mer frequency, TF over GST control) | 1.26 fold enrichment (6-mer frequency, TF over GST control) | 1.77 fold enrichment (6-mer frequency, TF over GST control) | 2.02 fold enrichment (6-mer frequency, TF over GST control) | 1.77 fold enrichment (6-mer frequency, TF over GST control) | 1.68 fold enrichment (6-mer frequency, TF over GST control) | 1.93 fold enrichment (6-mer frequency, TF over GST control) | 1.05 fold enrichment (6-mer frequency, TF over GST control) | 2.03 fold enrichment (6-mer frequency, TF over GST control)
TTACTT | 1.55 fold enrichment (6-mer frequency, TF over GST control) | 1.53 fold enrichment (6-mer frequency, TF over GST control) | 1.41 fold enrichment (6-mer frequency, TF over GST control) | 1.33 fold enrichment (6-mer frequency, TF over GST control) | 1.46 fold enrichment (6-mer frequency, TF over GST control) | 1.33 fold enrichment (6-mer frequency, TF over GST control) | 1.66 fold enrichment (6-mer frequency, TF over GST control) | 1.75 fold enrichment (6-mer frequency, TF over GST control) | 1.95 fold enrichment (6-mer frequency, TF over GST control) | 1.55 fold enrichment (6-mer frequency, TF over GST control)
TCTAGC | 1.25 fold enrichment (6-mer frequency, TF over GST control) | 1.27 fold enrichment (6-mer frequency, TF over GST control) | 2.63 fold enrichment (6-mer frequency, TF over GST control) | 1.16 fold enrichment (6-mer frequency, TF over GST control) | 1.26 fold enrichment (6-mer frequency, TF over GST control) | 1.39 fold enrichment (6-mer frequency, TF over GST control) | 1.19 fold enrichment (6-mer frequency, TF over GST control) | 1.32 fold enrichment (6-mer frequency, TF over GST control) | 1.7 fold enrichment (6-mer frequency, TF over GST control) | 1.21 fold enrichment (6-mer frequency, TF over GST control)
TCATCC | 1.4 fold enrichment (6-mer frequency, TF over GST control) | 1.35 fold enrichment (6-mer frequency, TF over GST control) | 1.38 fold enrichment (6-mer frequency, TF over GST control) | 1.39 fold enrichment (6-mer frequency, TF over GST control) | 1.36 fold enrichment (6-mer frequency, TF over GST control) | 1.24 fold enrichment (6-mer frequency, TF over GST control) | 1.44 fold enrichment (6-mer frequency, TF over GST control) | 1.49 fold enrichment (6-mer frequency, TF over GST control) | 1.65 fold enrichment (6-mer frequency, TF over GST control) | 1.35 fold enrichment (6-mer frequency, TF over GST control)

Source: PMC7862700, “An all-to-all approach to the identification of sequence-specific readers for epigenetic DNA modifications on cytosine”
